According to PubChem BioAssay AID504466 (National Center for Advancing Translational Sciences (NCATS), 2011):
In all, about 330,000 compounds went through this assay and about 4,200 (1.3%) were called active. Not shown: some 6% with an inconclusive outcome. Calls follow the shape of the dose curve; as a rule, active = well fitted activation curve with a large enough effect; inconclusive = small, poorly fitted or top-dose-only effect; inactive = no such curve, though single readings can be large or run the other way. The entries come from a sample that favours actives as a whole. A call without a number means that no potency is given here.

Assay: qHTS screen for small molecules that induce genotoxicity in human embryonic kidney (HEK293T) cells expressing luciferase-tagged ELG1; also: nearly all actives have a fitted effect of over 60% in size
Details: HEK293T ELG1-luciferase reporter, luminescence, 16 h; series mostly up to 46 µM
Procedure, shortened: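 Screening used a luciferase reporter fused to human ELG1 in HEK293T cells. Luminescence was read on a CCD plate imager after 16 hr exposure and 30 min ONE-Glo incubation.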
Potency is read from the fitted curve at half-maximal effect.

Row | SMILES | Potency
1 | COc1cccc(OCC(=O)Nc2ccccc2C(N)=O)c1 | 5.17 µM (active)
2 | CCCN(C(=O)CSc1nnc(N)s1)c1c(N)n(Cc2ccccc2)c(=O)[nH]c1=O | inactive
3 | O=C(Nc1cccc(S(=O)(=O)N2CCCCC2)c1)c1ccc2c(c1)OCO2 | inactive
4 | COc1cc2c(-c3ccc4c(c3)OCO4)c(-c3ccsc3)oc(=O)c2cc1OC | inactive
5 | CCOC(=O)c1c(N)nn(C(=O)c2ccccc2)c1-c1ccccc1 | inactive
6 | Cc1nn(Cc2ccc(Cl)c(Cl)c2)c(C)c1NC(=O)c1cc(C2CC2)on1 | inactive
7 | N#C/C(=C1/CCCN1)c1ccccn1 | inactive
8 | COc1ccc(C2CC(c3cccs3)=Nc3ccccc3S2)cc1OC (stereo not drawn) | inactive
9 | Cc1cc(=O)n2[nH]c(-c3sccc3-n3c(C)ccc3C)cc2n1 | inactive
10 | CCOC(=O)COc1cc(O)c2c(=O)cc(-c3ccccc3)oc2c1 | inactive
11 | COC(=O)c1ccc(CNC(=O)c2ccc(S(=O)(=O)N3CCCCCC3)cc2)cc1 | inactive
12 | CCCN(CC1CC1)C(=O)COC(=O)c1ccc(C)cc1O | inactive
13 | NC(=O)Nc1ccc(C(=O)OCC(=O)NC2CCCc3ccccc32)cc1 (stereo not drawn) | inactive
14 | COc1ccc(NS(=O)(=O)c2ccc(C(=O)Nc3c(C)n(C)n(-c4ccccc4)c3=O)cc2)cc1 | inactive
15 | CCOc1cccc(C(=O)Nc2cnn(Cc3ccccc3)c2)c1 | inactive
16 | O=C(COC(=O)c1cc(S(=O)(=O)N2CCOCC2)ccc1F)NC1CC1 | inactive
17 | COc1ccc(OC)c(-c2csc(-c3cccs3)n2)c1 | inactive
18 | O=C(NCCC1=CCCCC1)C1CCN(Cc2cnn(-c3ccccc3)c2-n2cccc2)CC1 | inactive
19 | COc1ccc(-c2noc(CSc3ccc(C)cc3)n2)cc1 | inactive
20 | COc1cc(/C=N/O)ccc1OCc1ccc([N+](=O)[O-])cc1 | 9.2 µM (active)
21 | COC(=O)C1=C(C)N(Cc2ccccc2)C(=NCCCOC(C)C)N[C@H]1c1ccccc1 | inactive
22 | C/C(=N\Nc1ncc(Cl)cc1Cl)c1ccc(S(=O)(=O)NCc2ccco2)cc1 | inactive
23 | COC(=O)c1ccc(CSc2nc3cc(Cl)ccc3o2)cc1 | inactive
24 | O=C(Nc1ccc2c(c1)OCO2)c1ccc(N2C(=O)c3ccccc3C2=O)cc1 | inactive
25 | O=C(CSc1ccsc1[N+](=O)[O-])N1CCCCC1 | inactive
26 | COc1ccccc1Nc1ncnc2c1oc1ccccc12 | 14.6 µM (active)

Row | SMILES | Potency
27 | C[C@@H]1CN([C@@H](C)CO)C(=O)c2cccc(NS(=O)(=O)c3ccc(F)cc3)c2O[C@H]1CN(C)C(=O)NC1CCCCC1 | inactive
28 | O=C(Nc1ccon1)c1cccc(Cl)c1 | inactive
29 | COc1ccc2nc3n(c(=O)c2c1)-c1cc(C)ccc1C(=O)NC3Cc1ccc(O)cc1 (stereo not drawn) | inactive
30 | COc1ccc(-c2noc(CCC(=O)N3CCN(c4cccc(C)c4)CC3)n2)cc1 | inactive
31 | CC(C)C(=O)Nc1ccc2c(c1)oc1ccccc12 | 4.11 µM (active)
32 | CCCCNc1c(-c2cccc(Sc3ccc(OC)cc3)c2)nc2ccccn12 | inactive
33 | Cn1cncc1C#Cc1c(-c2ccsc2)sc2ccccc12 | inactive
34 | CC(=O)Oc1ccc2c(c1)C(=O)c1ccccc1C2=O | inactive
35 | Cc1ccc(S(=O)(=O)N2[C@@H](c3ccc(Br)cc3)C(C(=O)O)=C[C@H]2CC2CCCC2)cc1 | inactive
36 | O=C(Nc1cccc([N+](=O)[O-])c1)c1ccc2c(c1)OCO2 | inactive
37 | N#Cc1ccccc1NC(=O)c1cccc(COc2ccc(Cl)cc2Cl)c1 | 0.461 µM (active)
38 | O=C(c1noc2c1CCCC2)N1CCc2ccccc2C1 | 20.6 µM (active)
39 | CN(c1ccccc1)S(=O)(=O)c1ccc(C(=O)N2CCN(c3ccccc3Cl)CC2)cc1 | inactive
40 | Cc1c(C(=O)Nc2ccccc2)sc2nc3n(c(=O)c12)CCCCC3 | inactive
41 | CSc1ncccc1C(=O)Nc1ccc2c(c1)OCO2 | inactive
42 | COc1cc(SC)ccc1C(=O)Nc1nc(C)cs1 | 0.058 µM (active)
43 | O=C(NC1CCCCC1)c1ccc(-c2ccc(Cl)cc2)o1 | inactive
44 | Cc1ccc(SCC(=O)c2cc(C)c(OC(=S)N(C)C)c(C)c2)cc1 | 7.31 µM (active)
45 | CS(=O)(=O)c1ccc(C(=O)NNC(=O)c2cccs2)cc1 | inactive
46 | CN(CCO)c1ccc(/C=N/Nc2nncc3ccccc23)cc1 | 0.116 µM (active)
47 | C=CC[C@@H](CC(=O)N[C@H](CO)Cc1ccccc1)C(=O)N[C@H](C)COC(=O)[C@@H](CC=C)Cc1ccc(F)cc1 | inactive
48 | Cc1cccc(C(=O)OCC(=O)Nc2ccc(F)cc2)c1 | inactive
49 | COc1ccc(NC(=O)CCCC2CCCCC2)c(OC)c1 | 18.3 µM (active)
50 | COc1ccc2c(Cl)c(C(=O)NCc3ccco3)sc2c1 | 10 µM (active)
51 | O=C(COC(=O)c1cccc(Br)c1)Nc1cccc2c1C(=O)c1ccccc1C2=O | 13 µM (active)
52 | Cc1ccc(-c2noc(-c3ccccc3C(=O)NCC3CCCO3)n2)cc1 (stereo not drawn) | inactive

Row | SMILES | Potency
53 | O=C(c1ccc(F)cc1)n1cc(C(=S)N2CCOCC2)c2ccccc21 | inactive
54 | O=C(Nc1ccon1)c1sc2ccccc2c1Cl | 13 µM (active)
55 | Cc1ccc(-c2noc(CSc3nnc(-c4ccncc4)n3-c3ccc(F)cc3)n2)cc1 | inactive
56 | CCSc1nnc(NC(=O)c2ccc(C)cc2)s1 | 1.64 µM (active)
57 | CCN(CC)c1ccc(/C=N/NC(=O)c2cnccn2)c(O)c1 | 18.3 µM (active)
58 | CCc1c(C)nc2cc(C)[nH]n2c1=O | inactive
59 | COc1ccc(-c2noc(-c3ccc(C)cc3)n2)cc1 | 3.66 µM (active)
60 | COc1cc(/C=N\Nc2ccc([N+](=O)[O-])cn2)ccc1OCC(=O)O | inactive
61 | FC(F)(F)c1nc2ccccc2nc1N/N=C/c1ccc(Cl)cc1 | inactive
62 | COc1ccc(-n2ncc3c(N4CCCc5ccccc54)ncnc32)cc1 | 1.16 µM (active)
63 | COc1ccc(C)cc1Nc1nc(C)nc2c1oc1ccccc12 | inactive
64 | Cc1cc(Cl)c(S(=O)(=O)N(C)C)cc1OCC(N)=O | inactive
65 | O=C(COc1ccccc1F)NNC(=O)c1cc(Br)ccc1Cl | inactive
66 | Cc1nc2ccc(S(=O)(=O)N(C)CC(=O)NC(C)c3ccccc3)cc2s1 (stereo not drawn) | inactive
67 | Nn1c(SCC(=O)Nc2ccc3c(c2)CCC3)nnc1C1CC1 | inactive
68 | COc1ccc(CNC(=O)COC(=O)c2sccc2C)cc1OC | inactive
69 | COc1ccccc1Oc1ccc(N/C=C2/CCCC2=O)cc1 | inactive
70 | O=C(NCCCn1ccnc1)c1ccccc1F | inactive
71 | Cc1ccc(-c2noc(CC(c3ccccc3)c3ccccc3)n2)cc1 | inactive
72 | O=C(NCc1ccc2c(c1)OCO2)c1cc([N+](=O)[O-])ccc1N1CCOCC1 | inactive
73 | CC(C)(C)OC(=O)C[C@@H]1C/C=C\C[C@H](CC(=O)N[C@@H](CO)Cc2ccccc2)C(=O)N[C@H](Cc2ccccc2)COC1=O | inactive
74 | C/C(=N\Nc1ccc(S(N)(=O)=O)cc1[N+](=O)[O-])c1cccs1 | inactive
75 | COc1ccc(NC(=O)COC(=O)c2n[nH]c3ccccc23)c(OC)c1 | inactive
76 | CCN(C(=O)CSc1cccc[n+]1[O-])c1ccccc1 | inactive
77 | Cc1cccc(NC(=O)CN2C(=O)c3ccccc3C2=O)c1C | inactive
78 | O=C(CSc1ccc([N+](=O)[O-])cn1)Nc1ccc(N2CCOCC2)cc1 | inactive

Row | SMILES | Potency
79 | O=C(Cn1cnc2ccccc2c1=O)NNC(=O)c1ccccc1F | inactive
80 | Cc1ccc(C)c(S(=O)(=O)N2CCN(c3ncnc4sccc34)CC2)c1 | inactive
81 | CC(C)(C)OC(=O)C[C@@H]1C/C=C\C[C@@H](CC(=O)N[C@H](CO)Cc2ccccc2)C(=O)NCCOC1=O | inactive
82 | COc1cccc(NC(=O)COc2cccnc2[N+](=O)[O-])c1 | inactive
83 | O=C(NCCCNC(=O)c1ccccc1Cl)c1cnccn1 | inactive
84 | CC(C)c1nc2cc(C(=O)NC(C)c3cnn(C)c3)ccc2o1 (stereo not drawn) | inactive
85 | CN(C(=O)COC(=O)Cc1ccccc1[N+](=O)[O-])C1CCS(=O)(=O)C1 (stereo not drawn) | inactive
86 | COc1cc(C(=O)OCc2ccc([N+](=O)[O-])cc2)cc(OC)c1OC | inactive
87 | CC[C@]12c3[nH]c4cc(CCC(=O)N(C)C)ccc4c3CCN1C(=O)[C@@H](CC(=O)NCC13CC4CC(CC(C4)C1)C3)C[C@@H]2C(=O)N1CCN(C(=O)C2CC2)CC1 | inactive
88 | O=C(Nc1ccc(Cl)cn1)c1ccc2c(c1)OCCO2 | 1.16 µM (active)
89 | COc1ccc(S(=O)(=O)N(C)C[C@@H]2Oc3ccc(NS(=O)(=O)c4cn(C)cn4)cc3C(=O)N([C@@H](C)CO)C[C@@H]2C)cc1 | inactive
90 | CC(C)(C)OC(=O)C[C@@H]1C/C=C\C[C@@H](CC(=O)NCCO)C(=O)N[C@H](Cc2c[nH]c3ccccc23)COC1=O | inactive
91 | CC(C)COc1ccc(C(=O)NNC(=O)CCC(=O)c2cccs2)cc1 | inactive
92 | Cc1ccc(NS(=O)(=O)c2ccc(C(C)C)cc2)cc1S(=O)(=O)N1CCOCC1 | inactive
93 | Cc1ccc(-n2c(C)cc(C(=O)CSc3nnc4ccccn34)c2C)cc1 | 5.17 µM (active)
94 | c1ccc2[nH]c(-c3nc4ccccc4[nH]3)nc2c1 | 1.03 µM (active)
95 | CCCOC(=O)Nc1ccccc1C(N)=O | inactive
96 | CC[C@]12c3[nH]c4ccc(Cl)cc4c3CCN1C(=O)[C@@H](CC(=O)NCCCOC)C[C@@H]2C(=O)N1CCN(C(=O)c2ccco2)CC1 | inactive
97 | COc1ccccc1NC(=O)C1=C(C)NC(=O)NC1c1ccc(C)s1 (stereo not drawn) | inactive
98 | COC(=O)c1ccc(CNC(=O)c2ccc3oc(C(C)C)nc3c2)cc1 | 20.6 µM (active)
99 | Cc1ccccc1NC(=O)CSC(=O)c1ccccc1 | inactive
100 | CCCC(CNC(=O)COC(=O)C1=NNC(=O)CC1)c1ccc(Cl)cc1Cl (stereo not drawn) | inactive
101 | O=C(c1ccc(S(=O)(=O)NCc2ccco2)cc1)N1CCN(c2ccccc2)CC1 | inactive
102 | C[C@]12c3[nH]c4ccc(Cl)cc4c3CCN1C(=O)[C@@H](CC(=O)NCCCn1ccnc1)C[C@@H]2C(=O)N1CCOCC1 | inactive
103 | O=C(CN1C(=O)NC2(CCOc3ccccc32)C1=O)Nc1cccc([N+](=O)[O-])c1 (stereo not drawn) | inactive
